# Reference: PubChem BioAssay AID686978 (National Center for Advancing Translational Sciences (NCATS), 2013)
# Where “and” joins values, the source holds several entries; their conditions need not be identical. Identical values can stand only once. Out of some 420,000 compounds screened, about 64,000 (15%) were called active. Roughly 27% stayed inconclusive and do not appear here. The list is a sample of the results. Values without a mark were called inactive. Calls follow the shape of the dose curve; as a rule, active = well fitted inhibition curve with a large enough effect; inconclusive = small, poorly fitted or top-dose-only effect; inactive = flat fitted curve, though single readings scatter.
# Assay: qHTS for Inhibitors of human tyrosyl-DNA phosphodiesterase 1 (TDP1): qHTS in cells in absence of CPT; also: nearly all actives have a fitted effect of over 55% in size
# Settings: DT40 Tdp1-/- hTDP1 cells, no CPT, ATP luminescence, 48 h; activity change, negative = growth inhibition: at 46.2 µM (top of the series)
# Outline: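 Cells were dispensed at 400 per well, compounds added by pin tool, plates incubated ≥48 hr at 37 °C, then CellTiter-Glo added for 30 min at room temperature before luminescence reading. Line: DT40 Tdp1-/- complemented with hTDP1; camptothecin omitted.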
# % is scaled to controls: 0 for no effect and ±100 for the full control effect; potency is read from the fitted curve at half-maximal effect.
SMILES,"activity change, negative = growth inhibition [%]",Potency
O=C(Nc1ccnn1C1CCN(Cc2cccc(OCCO)c2)CC1)C1CCCC1,0.788,–
CC(=NNC(N)=O)C1CC2CCC1CC2 (configuration not stated),-5.2,–
COc1ccc(CN2C[C@H]3CON(C)[C@H]3C[C@H]2c2ccc(-c3cccc(F)c3)cc2)cc1,–,16.4 µM (active)
CCOC(=O)CNC(=O)CSc1nc2cccnc2n1CC,-5.19,–
CNC(=O)C1CN(C(=O)c2cccc(S(=O)(=O)N3CCc4ccccc43)c2)c2ccccc2O1 (configuration not stated),–,5.8 µM (active)
COCCCNC(=O)C1CC(=O)N(CCc2ccc(F)cc2)C1 (configuration not stated),2.99,–
CC1(C)NC(=O)N(CC(=O)N2CCN(S(=O)(=O)c3ccccc3F)CC2)C1=O,3.77,–
COc1ccc(C(=O)Nc2c(Cl)cc(Cl)cc2C(=O)N2CCC(C)CC2)cc1,-25.7,–
Cc1cccn2c(=O)c3cc(C(=O)NC4CCCCC4)sc3nc12,-18.7,–
O=C(O)C1CCCN1c1nc(Cl)ccc1[N+](=O)[O-] (configuration not stated),-3.67,–
CC(=O)Nc1ccc(NC(=O)CSc2nnnn2-c2ccccc2F)cc1,11.6,–
Cn1cccc1/C=C1\SC(=O)N(CC(=O)Nc2ccc(F)cc2)C1=O,-29.1,–
Cc1ccc(C)c(NC(=O)C2CCCN(S(=O)(=O)c3cn(C)cn3)C2)c1 (configuration not stated),-3.78,–
O=C(COc1ccc(Cl)cc1Cl)NCCCNC(=O)c1cnccn1,-22.6,–
CCOC(=O)C1CCN(C(=O)COC(=O)C2CCN(S(=O)(=O)c3ccc4c(c3)OCCO4)CC2)CC1,-2.44,–
Cc1ccc(CN2CCN(/N=C/c3ccco3)CC2)c(C)c1,-18.1,–
CNS(=O)(=O)c1ccc(N2CCCC2=O)c([N+](=O)[O-])c1,-18.6,–
CC1CCCCN1C(=O)Cn1c(=O)oc2cc(S(=O)(=O)N3CCCCC3)ccc21 (configuration not stated),–,inactive
Cc1ccc(N(C(=O)c2ccc(CN3CCOCC3)o2)C(C(=O)NCCC(C)C)c2cccs2)c(C)c1 (configuration not stated),4.05,–
NC(=O)Cc1ccc2c(c1)[nH]c1ccccc12,-1.59,–
COc1ccc(OC)c(NC(=O)CN2CCCN(Cc3cc(C)ccc3C)S2(=O)=O)c1,–,18.4 µM (active)
S=C(Nc1ccc(Br)cc1Cl)NC1CCN(Cc2ccccc2)CC1,–,7.31 µM (active)

SMILES,"activity change, negative = growth inhibition [%]",Potency
CN(C)c1ccnc(Nc2ccc(F)cc2)c1C#N,-0.174,–
C#CCOCCOCCOCCNc1nc(N2CCN(C(=O)[C@H](CCCN=C(N)N)n3cc(C(N)[C@@H](C)CC)nn3)CC2)nc(N2CCN(C(=O)[C@H](CO)n3cc([C@@H](N)C(C)C)nn3)CC2)n1 (some centres not stated),-2.88,–
Oc1ccc(-c2cccc(-c3ccc(O)cc3)c2)cc1,6.67,–
CCOc1ccc2oc(C(=O)N(CC)CC(=O)Nc3ccc(NC(C)=O)cc3)c(C)c2c1,-8.73,–
O=C(NC1CC(=O)N(c2ccc(Cl)cc2)C1)C1CCCC1 (configuration not stated),-17.6,–
COc1ccc(S(=O)(=O)NCC(=O)NCc2cc(=O)n(C)c(=O)n2C)cc1F,6.72,–
Oc1c(C=Nc2cccc3nsnc23)ccc2ccccc12,–,inactive
CC(=O)[C@@]12O[C@@H]1C[C@H]1[C@@H]3CC[C@H]4C[C@@H](O)CC[C@]4(C)[C@H]3CC[C@@]12C,-1.05,–
CNC1(c2nnnn2-c2c(C)cccc2C)CCOC(C)(C)C1 (configuration not stated),15.9,–
Cc1ccc(S(=O)(=O)Nc2nc(C)cc(-n3nc(C)cc3C)n2)cc1,-1.59,–
CSCCC(NC(=O)c1ccco1)C(=O)OCC(=O)Nc1ncc(Cl)c(C)c1Cl (configuration not stated),-20,–
CCC(C)N(c1ccc(/C=C/c2ccnc3ccccc23)cc1)C(C)CC (configuration not stated),–,4.47 µM (active)
COc1cccc(COc2ccc(N(C)S(=O)(=O)c3ccccc3)cc2)c1,–,16.4 µM (active)
COc1cc(OC)c(NC(=O)C2CCCN2C(=O)OCc2ccccc2)cc1Cl (configuration not stated),11.7,–
CCS(=O)(=O)C1=NSC2=NC(=O)/C(=C\c3ccc(OS(=O)(=O)c4ccccc4)cc3)C(=N)N21,-23.1,–
CSc1ncccc1C(=O)Nc1cccc(S(=O)(=O)N2CCOCC2)c1,-7.85,–
O=C(Nc1cccc2c1N(C(=O)c1ccco1)CCC2)c1ccco1,1.69,–
O=C(CCCOc1ccccc1)NCc1ccco1,3.07,–
CCN(CC)C(=O)COc1coc(CN2CCN(Cc3ccccc3)CC2)cc1=O,-2.5,–
CCN(CC)CCCNC(=S)N(CCO)Cc1cc2cc3c(cc2[nH]c1=O)OCO3,-11.1,–
COCCn1c(C)cc(C(=O)CN2c3cccc4cccc(c34)S2(=O)=O)c1C,-1.18,–
OCCN1CCN(c2ncnc3c2ncn3[C@H]2CN(Cc3ccco3)C[C@@H](CO)O2)CC1,-10.1,–

SMILES,"activity change, negative = growth inhibition [%]",Potency
COc1cc(C2CC(=O)c3cnc(NC(C)=O)nc3C2)cc(OC)c1OC (configuration not stated),3.54,–
Cc1nc(NNC(=O)c2ccccc2)cc(-c2ccccc2)n1,-10.7,–
CNC(=O)C1CCN(S(=O)(=O)c2c(C)noc2/C=C/c2cccc(C)c2)CC1,-2.36,–
c1ccc(-c2nnc3n2NC(c2ccc4c(c2)OCO4)S3)cc1 (configuration not stated),-7.07,–
CC(C)(C)n1cnnc1Sc1ccc([N+](=O)[O-])cn1,-18.6,–
Cc1ccc2nc(-c3ccncc3)cc(C(=O)Nc3ccc4c(c3)OCCO4)c2c1,–,10.3 µM (active)
COc1ccc(NC(=O)CCS(=O)(=O)c2cc3c(cc2Cl)NC(=O)CO3)cc1OC,15.1,–
CCOc1ccc(S(=O)(=O)NCCC(=O)NNC(=O)c2ccc(F)cc2)cc1,-2.59,–
COC(=O)c1c(NC(=O)c2cc(=O)c3c(C)cc(C)cc3o2)sc2c1CCCC2,2.53,–
O=C(/C=C/c1ccc(F)cc1)Nc1cccc(S(=O)(=O)Nc2cccc(C(F)(F)F)c2)c1,–,8.2 µM (active)
Cc1cc(C)nc(SCc2ccccc2C#N)n1,-0.525,–
COc1ccc(/C=C2/C(=O)N(c3ccccc3)N=C2C)c(OC)c1,9.93,–
COC(=O)Cc1ccc(Oc2ncc(C(F)(F)F)cc2Cl)cc1,-12.9,–
Cc1ccc(C(=O)COc2cccc(NC(=O)c3ccco3)c2)cc1,–,20.6 µM (active)
FC(F)(F)c1cc(Nc2nc3ccccc3c3nncn23)ccc1Cl,–,16.4 µM (active)
COc1ccc(OC)c(Cc2nnc(CCC(=O)NC3CCCC3)o2)c1,3.2,–
CC(C)Cn1cc(-c2cncc3nccn23)cn1,-11.4,–
CC1(C)O[C@H]2CC(=O)OCC23[C@H]2CC[C@@]4(C)[C@H](c5ccoc5)OC(=O)[C@H]5O[C@]54[C@]2(C)C(=O)C[C@@H]13 (some centres not stated),-0.653,–
Cc1ccc(Cn2c(SCC(=O)N/N=C/c3ccccc3OCC(=O)O)nc3ccccc32)cc1,13,–
CCNC(=S)N1CCN(CCN=CC2=C(O)CC(C)(C)CC2=O)CC1,0.937,–
Cc1cc(Nc2cccc(F)c2)n2ncnc2n1,-1.84,–
CCOc1cccc(C(=O)Nc2nnc(-c3cccs3)s2)c1,-17.9,–

SMILES,"activity change, negative = growth inhibition [%]",Potency
CC(C)(C)NC(=O)NC(=O)COC(=O)Cc1c(F)cccc1Cl,0.186,–
CCOC(=O)N1C(=O)C[C@](Sc2ccc(C)cc2)(C(=O)OC)[C@H]1c1ccccc1,–,inactive
Cc1ccc(C)c(S(=O)(=O)Nc2cccc(-n3cnnn3)c2)c1,3.02,–
O=C(Nc1cccc2ccccc12)NC1CC1,-14.7,–
COC(=O)C1=C(C(=O)OC)[C@@H]2N(C)c3ccccc3[C@@]23C[C@@H](C(=O)OC)N(C(=O)c2ccco2)C3=N1,-11.6,–
Cc1nc(SCC(=O)Nc2cc(C)on2)c2c(C)c(C)sc2n1,-14.9,–
Nc1nonc1-c1noc(-c2ccc(Br)o2)n1,-1.12,–
Nc1c(-c2ccc(F)cc2)cnn1C1CCS(=O)(=O)C1 (configuration not stated),-14.5,–
N=C(N)SCc1cccc2ccccc12,–,20.6 µM (active)
COc1ccc(-n2ccn(CC(=O)Nc3ccc(C)c(C)c3)c(=O)c2=O)cc1OC,8.27,–
O=C(OCC(O)C(O)COC(=O)c1ccccc1)c1ccccc1 (configuration not stated),-8.97,–
CCN1CCN(CCCNC(=O)c2cnn(-c3ccc(C)cc3C)c2C2CCN(C(=O)OC(C)(C)C)CC2)CC1,–,20.6 µM (active)
COc1ccccc1NC(=O)/C=C/C(=O)O,15,–
Cc1ccc2c(c1)N(CC(=O)NCC1CCCO1)C(=O)CO2 (configuration not stated),2.23,–
O=C(Cn1ccc([N+](=O)[O-])n1)NCc1cccs1,-15,–
O=C(COC(=O)Cc1ccccc1F)NNC(=O)c1ccc(Cl)cc1,-7.42,–
O=[N+]([O-])c1cc(C(F)(F)F)ccc1NN=C1CCCC1,-18,–
CCCCC(c1nnnn1CS(=O)(=O)c1ccc(C)cc1)N1CCC(C(N)=O)CC1 (configuration not stated),-20.1,–
CCOc1ccc(/C=N/NC(N)=S)cc1,–,16.4 µM (active)
NC(=O)C1CCN(C(=O)c2ccc3c(=O)n(Cc4cccc(Br)c4)c(=S)[nH]c3c2)CC1,-19.8,–
CC1(C(=O)NCc2ccccc2)CSCC(=O)N1CCCN1CCOCC1 (configuration not stated),21.3,–
CCOC(=O)[C@]12CCC=C1N(Cc1ccco1)C(=O)[C@H](CC(=O)NCc1cccc(C(F)(F)F)c1)C2,–,25.9 µM (active)

SMILES,"activity change, negative = growth inhibition [%]",Potency
COc1cccc(CNC(=O)Cn2c(=O)c3cccn3c3ccc(F)cc32)c1OC,6.54,–
COc1ccc(C(C#N)(CC(=O)O)c2cnccn2)cc1OC (configuration not stated),2,–
COc1ccc(N(C(=O)CNC(=O)c2ccco2)C(C(=O)NCC2CCCO2)c2ccccc2)cc1Cl (configuration not stated),–,inactive
COc1cccc(CNC(=O)c2n[nH]c3ccccc23)c1,–,16.4 µM (active)
O=C(Nc1ccc(C(=O)NCc2ccccc2Cl)cc1)C1=CSCCO1,-20.2,–
Cc1cn([C@H]2C[C@H](O)[C@@H](CNC(=O)[C@H](N)Cc3cccnc3)O2)c(=O)[nH]c1=O,2.17,–
Cc1cc(C)c(C2C3=C(Nc4c2c(C)nn4-c2ccccn2)c2ccccc2C3=O)c(C)c1 (configuration not stated),–,8.2 µM (active)
CCOC(=O)CCCNC(=O)CN1C(=O)NC(CCc2ccccc2)C1=O (configuration not stated),1.07,–
COc1ccccc1N1CCN(C(=O)c2ccc(Cl)c(S(=O)(=O)N3CCCC3)c2)CC1,–,18.4 µM (active)
CCn1cc(C(=O)NCC2CCCO2)c(=O)c2cc(S(=O)(=O)N3CCCCC3)ccc21 (configuration not stated),-23,–
CCc1nccn1S(=O)(=O)c1cccc([N+](=O)[O-])c1,0.702,–
Cc1ccc(OCC(=O)NCCCNC(=O)c2cccnc2)cc1C,-16.4,–
C[C@H]1CN([C@@H](C)CO)C(=O)CCCn2cc(nn2)CO[C@@H]1CN(C)S(=O)(=O)c1cccc(C#N)c1,-2.79,–
Cc1cc(C)nc(Nc2cc([N+](=O)[O-])ccc2C)n1,-12.5,–
COc1ccc(-c2nc(S(=O)(=O)c3ccccc3)c(N3CCCCC3)o2)cc1,–,18.4 µM (active)
CCc1ccc(CCC(=O)Nc2ccc(S(N)(=O)=O)cc2)o1,-3.63,–
O=C1CCCCC1Sc1ccc(Cl)cc1[N+](=O)[O-] (configuration not stated),-19.5,–
CCCc1cc(=O)[nH]c2nnc(SCC(=O)Nc3nnc(SCC)s3)n12,-29.2,–
CCn1c(C)c(C)c2cc(C(=O)N3CCN(c4cccc(C)c4C)CC3)ccc21,–,23.1 µM (active) and 20.6 µM (active)
